According to the OligoGym collection:

Target: SLIT1
Experiment: pooled miR-30 sensor sort-seq; sequence = guide strand
Conditions: shRNA
Further: reference of the scale not given here.

| Sequence | sensor-assay potency score (higher = more potent) |
| --- | --- |
| TTGTGGATGCAGCTGATGCGGT | -0.921 |
| TGAAGGTAGACAGCTGTCCCGG | -1.03 |
| TTGCTTAAGGAACTGATCTTGT | -0.323 |
| TTCAATCGCAGTTCTGCCGTGG | 0.209 |
| TTGAGGATCTGCCACAGGCGGA | -1.35 |
| TTGCAGGTCAGTGAACTGCAGG | -1.32 |
| TTGACATGGGTTCAGATCCGGA | -1.04 |
| TAAGTTTTTTAAACATCCCAGT | -1.01 |
| TTGACACTGAGCAACTTCTCAC | -0.268 |
| TTGCTCACACAGCTCGCCCGAA | -0.836 |
| TTCAATTTCTGACACCTTGTTG | -0.171 |
| TTCTTGCTCTTGATCTGCCCGA | -0.859 |

Target: SLITRK3
Experiment: as above
Conditions: shRNA

| Sequence | sensor-assay potency score (higher = more potent) |
| --- | --- |
| TTGCACATTTGGGTAACCGGGT | -0.695 |
| TTGCAGTTGACAGTCAAGCCAA | -0.544 |
| TTTCTCGTAGGTCCTTTCCATG | -1.36 |
| TTCTCATTGAGGTCTATCTGGA | -0.877 |
| TTGAACTCAAAGTACAAGTAGT | -0.338 |
| AATGACATTGTAATCTGCCTGC | 0.274 |
| TTCATGTAGATATAGTCTCTTT | -0.676 |
| TAAAAAAGAACCTTTAACCTAT | 0.15 |
| TTGATGTGCAAATTACAGGTAC | -0.245 |
| TTAACTTCACAGTAGCATGGAT | -0.128 |
| TTATCCACAACATCCTTCCTCT | 0.0957 |
| TCTTTTTCCAGCAAGGTCCGGT | -0.176 |

Target: SLITRK5
Experiment: as above
Conditions: shRNA

| Sequence | sensor-assay potency score (higher = more potent) |
| --- | --- |
| TCGCTCTGGTTCTTCTTCCTGC | -1.1 |
| AACATTGCTACCTAGATGCAAA | -1.34 |
| TTATTCAAGAATAGCAGCTGGA | -0.212 |
| TACAGTGTGACACCTCTGCAAA | -1.11 |
| TACATCTGAATAGTCAGGGCAC | 0.215 |
| TAATTGACAAACTCATTGGGAT | 0.191 |
| TTGGATGAGTGACTTCAGCTGG | 0.319 |
| TTCCAGACTGAATCTCGCGGAT | -0.818 |
| TAGTCAGAAATAAGTCTCCTTG | -0.638 |
| TAATACAGTGTGACACCTCTGC | 0.818 |
| TACAGCAAACGCTAGAGTCTGC | -0.49 |

Target: SLMAP
Experiment: as above
Conditions: shRNA

| Sequence | sensor-assay potency score (higher = more potent) |
| --- | --- |
| TTGAAGATAAAACTTGCCCGTC | 0.116 |
| TAACTTTCCGTGTATTCTCTGT | -0.472 |
| TAAGAGTCTATCTTCATCTATT | -0.538 |
